From PubChem
PI5P4Ka inh: qHTS for Inhibitors of phosphatidylinositol 5-phosphate 4-kinase (PI5P4K); Phosphatidylinositol 5-phosphate 4-kinase type-2 alpha (Homo sapiens), P48426; PI5P4Kalpha enzyme, ADP-Glo luminescence, 60 min; active compounds read low; max response, %; hit rate 1.2% among 330,000; active = max response of -50% or lower; inconclusive = between -30% and -50%; inactive = -30% or higher; note: value at the top dose of about 77 µM; % is set by controls: 0 for no effect and ±100 for the full control effect
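ADP-Glo luminescence end-point read after a 60 min room-temperature kinase reaction of PI5P4Kalpha plus substrate, initiated with ATP at 5 microM final. Buffer: 0.038 M HEPES pH 7.4, EGTA, 0.1% CHAPS, 5% DMSO.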
HP1b chromo inh: HTS for Inhibitors of HP1-beta Chromodomain Interactions with Methylated Histone Tails; hit rate 0.56% among 390,000; Potency, µM (titrated, usually from 114 µM), without a hit: at the top dose activity change, negative = inhibition, usual class: inhibitors; AlphaScreen HP1-beta / biotin-H3K9me3 peptide binding; Chromobox protein homolog 1 (Homo sapiens), P83916; note: potency is the fitted concentration of half-maximal effect; nearly all actives have a fitted effect of over 70% in size
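HP1-beta protein (50 nM final) preincubated 30 min at room temperature with biotinylated H3(1-18)K9me3 peptide (50 nM) in PBS pH 7.4, 0.01% Tween-20, then compound added for 30 min. AlphaScreen streptavidin donor/nickel chelate acceptor beads (10 ug/mL final), 30 min dark, luminescence read.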
PLK1 PBD inh: qHTS for Inhibitors of PLK1-PDB (polo-like kinase 1 - polo-box domain): Primary Screen; Serine/threonine-protein kinase PLK1 (Homo sapiens), P53350; Plk1 PBD binding of FITC phosphopeptide, fluorescence polarization; Potency, µM, for the others: max response, negative = inhibition, most hits filed as inhibitors; hit rate 2.8% among 360,000; AID 720504, 2013; note: potency is the fitted concentration of half-maximal effect; series mostly up to about 57 µM; % is set by controls: 0 for no effect and ±100 for the full control effect; nearly all actives have a fitted effect of over 65% in size
BAZ2B inh: qHTS Assay for Inhibitors of BAZ2B; Bromodomain adjacent to zinc finger domain protein 2B (Homo sapiens), Q9UIF8; AlphaScreen BAZ2B-H3K14Ac peptide displacement; Potency, µM (doses to about 114 µM), inactives show at the highest dose activity change, negative = inhibition, most hits filed as inhibitors; hit rate 4.4% among 360,000; AID 504333, 2011; note: potency is the fitted concentration of half-maximal effect; % is set by controls: 0 for no effect and ±100 for the full control effect; nearly all actives have a fitted effect of over 60% in size
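Multi-concentration screen (max 110 uM) measuring displacement of acetylated histone H3 peptide from BAZ2B by AlphaScreen, using 50 nM protein, 50 nM peptide and 10 ug/mL streptavidin donor plus Ni-chelate acceptor beads.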
JMJD2A Tudor: qHTS Assay for Inhibitors of JMJD2A-Tudor Domain | Potency, µM (series often up to 114 µM), inactives show at the top dose activity change, negative = inhibition, actives largely listed as inhibitors | AlphaScreen JMJD2A-Tudor / H3K4me3 peptide binding | Lysine-specific demethylase 4A (Homo sapiens), O75164 | hit rate 4.4% among 390,000 | AID 504339, 2011; note: potency is the fitted concentration of half-maximal effect; % is set by controls: 0 for no effect and ±100 for the full control effect; nearly all actives have a fitted effect of over 50% in size
G9a inh: qHTS Assay for Inhibitors of Histone Lysine Methyltransferase G9a | Histone-lysine N-methyltransferase EHMT2 (Homo sapiens), Q96KQ7 | Potency, µM (highest dose often 102 µM), for inactives: at the top dose activity, negative = inhibition, usual class: inhibitors | hit rate 8.8% among 350,000 | G9a H3K9 monomethylation, AlphaScreen, 2 h; note: potency is the fitted concentration of half-maximal effect; % is set by controls: 0 for no effect and ±100 for the full control effect; nearly all actives have a fitted effect of over 75% in size
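G9a (20 nM) preincubated 15 min RT with compounds, then 500 nM biotinylated H3K9 peptide and 20 uM SAM added; 2 h RT reaction. Monomethyl-H3K9 product detected by AlphaScreen with anti-H3K9me1 antibody, streptavidin donor and anti-rabbit IgG acceptor beads.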
Active calls of the source: *; ! = repeats disagree; [ ] = another dose, or the depositor's remark. Shown are actives, neighbours in structure and some others; about 12% of the full set was active somewhere. Unless noted, calls come from the whole dose curve; as a rule, active = well fitted curve in the direction sought with a large enough effect; inconclusive = small, poorly fitted or top-dose-only effect, or another doubt; inactive = no such curve, though single readings can be large; an effect the other way counts as inactive or inconclusive.

Cc1onc(-c2ccccc2)c1C(=O)Nc1sc2c(c1C(N)=O)CCC2 was read as PI5P4Ka inh -27, HP1b chromo inh inconclusive, PLK1 PBD inh -23%, BAZ2B inh inconclusive, JMJD2A Tudor -20%[57.1 µM] and G9a inh 11µM*.
Screening CC(OC(=O)CSc1ccc([N+](=O)[O-])cc1)C(=O)NCc1ccco1 (stereo not drawn) returned PI5P4Ka inh -17, HP1b chromo inh -5%, PLK1 PBD inh -14%, BAZ2B inh -6%, JMJD2A Tudor -31% and G9a inh -11%.
`Cc1cc(NS(=O)(=O)c2ccc(NC(=S)NC(=O)c3cccnc3)cc2)no1` gave PI5P4Ka inh -7, HP1b chromo inh 7%, PLK1 PBD inh -14%, BAZ2B inh inconclusive, JMJD2A Tudor 32µM* and G9a inh 45µM*.
COc1ccc(N2CCN(C(=O)COC(=O)CNC(=O)c3ccccc3)CC2)cc1 was read as PI5P4Ka inh -2, HP1b chromo inh 6%, PLK1 PBD inh -4%, BAZ2B inh -14%, JMJD2A Tudor -8% and G9a inh 20%.
For C/C(=C\c1ccccc1)CN1CCC(C(=O)N2CCC(C)CC2)CC1 the results were PI5P4Ka inh -6, HP1b chromo inh -30%, PLK1 PBD inh -22%, BAZ2B inh inconclusive, JMJD2A Tudor -1%[11.4 µM] and G9a inh 10µM*.
`CC(CNC(=O)Cn1c(-c2cccs2)cc2cc(Cl)ccc21)c1ccccc1` (stereo not drawn) gave HP1b chromo inh 22%, BAZ2B inh 3%, JMJD2A Tudor -9% and G9a inh -2%[59 µM].
For COc1ccc(N2CCC(CNC(=S)Nc3cccc(OC)c3)C2)cc1 (stereo not drawn) the results were BAZ2B inh 16µM* and G9a inh inconclusive.
O=C(NCCc1ccc(Cl)cc1)c1nc(-c2cccc(F)c2)n2c1CCCCC2 was read as HP1b chromo inh -23%, BAZ2B inh 11µM*, JMJD2A Tudor 22µM* and G9a inh 25µM*.
For N/C(=N\OC(=O)c1ccc2c(c1)OCO2)c1cccc(Br)c1 the results were PI5P4Ka inh 5, HP1b chromo inh 23%, PLK1 PBD inh -6%, BAZ2B inh 2% and JMJD2A Tudor 0%.
Screening Nc1nnc(SCC(=O)N2CCN(Cc3ccccc3)CC2)s1 returned HP1b chromo inh 20%, PLK1 PBD inh -11%, BAZ2B inh 3%, JMJD2A Tudor -5% and G9a inh 45µM*.
For Fc1ccc(C(c2nnnn2C2CCCC2)N2CCc3ccccc32)cc1 (stereo not drawn) the results were PI5P4Ka inh 2, HP1b chromo inh 7%, PLK1 PBD inh -6%, BAZ2B inh -38%, JMJD2A Tudor inconclusive and G9a inh -4%[0.501 µM].
Screening O=C(CCN1CCOCC1)NNC(=O)Nc1cccc(C(F)(F)F)c1 returned PI5P4Ka inh 3, HP1b chromo inh 40%, PLK1 PBD inh -3%, BAZ2B inh 1%, JMJD2A Tudor -1% and G9a inh -5%.
For CS(=O)(=O)N(Cc1ccco1)CC(O)Cn1c2ccccc2c2ccccc21 (stereo not drawn) the results were PI5P4Ka inh -2, HP1b chromo inh -18%, PLK1 PBD inh -3%, BAZ2B inh inconclusive, JMJD2A Tudor inconclusive and G9a inh 14µM*.
Screening Clc1ccc(-n2nnnc2-c2cnc3ccccc3c2-c2ccccc2)cc1 returned PI5P4Ka inh -3, HP1b chromo inh 5%, PLK1 PBD inh 1%, BAZ2B inh -20%, JMJD2A Tudor -31% and G9a inh 14µM*.
CC(=O)Nc1ccc(-c2csc(NC(=O)Cc3cccc(F)c3)n2)cc1 was read as PI5P4Ka inh -14, HP1b chromo inh 19%, PLK1 PBD inh -15%, BAZ2B inh -2%, JMJD2A Tudor -19% and G9a inh 11%[59 µM].
For Cc1ccc(S(=O)(=O)N(C)C)cc1NC(=S)NNC(=O)C(N)=O the results were PI5P4Ka inh -1, HP1b chromo inh 37%, PLK1 PBD inh -3%, BAZ2B inh -25%, JMJD2A Tudor -24%[11.4 µM] and G9a inh 45µM*.
